According to PubChem BioAssay (NCI):
About 83,000 compounds went through this panel and 20% of them were active in at least one assay; those are over-represented in the sample as a whole.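 The test compound was applied at a single concentration to cells in 96-well plates for 48 hours, and percent growth was recorded.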 The source made the active and inactive calls. The calls were made as follows: active = growth percent below 10; inactive = the rest.

Columns and labels:
Experiment in all cases: NCI-60 one-dose screen, 48 h (100 = growth as untreated, 0 = no growth, -100 = all killed)
Conditions in all cases: 10 µM unless noted
[1] = system: DU-145 prostate
[2] = system: K-562 leukemia
[3] = system: MALME-3M melanoma
[4] = system: MDA-MB-231 breast
[5] = system: RXF 393 renal
[6] = system: SF-268 CNS
[7] = system: SF-295 CNS
[8] = system: SF-539 CNS
[9] = system: UACC-257 melanoma
[10] = system: M14 melanoma
[11] = system: HCT-15 colon
[12] = system: HT29 colon
[13] = system: SNB-75 CNS
[14] = system: SNB-19 CNS
[15] = system: U251 CNS
[16] = system: PC-3 prostate
[17] = system: SK-MEL-5 melanoma
[18] = system: UACC-62 melanoma
[19] = system: LOX IMVI melanoma
[20] = system: SK-MEL-28 melanoma

Measured: growth

COc1ccc(C(=S)N2CCN(c3cccc(C)c3)CC2)cc1OC
inactive: [1] 90.7% | [2] 25.5% | [3] 80% | [4] 77.3% | [5] 67.8% | [6] 84.7% | [7] 57.4% | [8] 82.2% | [9] 77.7% | [10] 38.4% | [11] 44.5% | [12] 43.3% | [13] 59.7% | [14] 78.5% | [15] 53.9% | [16] 75.3% | [17] 60.2% | [18] 64% | [19] 55.7% | [20] 75.7%

O=C1/C(=C/c2ccccc2[N+](=O)[O-])Oc2ccc(O)c(O)c21
active: [5] 5.8% | [18] -41.1%
inactive: [1] 32.5% | [2] 17.2% | [3] 45% | [4] 45.6% | [6] 60.4% | [7] 85.2% | [8] 29% | [9] 49.3% | [10] 54.9% | [11] 18.6% | [12] 32.3% | [13] 65.9% | [14] 70.3% | [15] 54.1% | [16] 44.5% | [17] 62% | [19] 14.3% | [20] 22.5%

CN1CCN(c2ccc(-c3ccc4ncc(C#N)c(Nc5ccc(F)c(Cl)c5)c4c3)cn2)CC1
inactive: [1] 27.5% | [2] 17.3% | [3] 27.9% | [4] 77.2% | [5] 27.3% | [6] 47.7% | [7] 71.5% | [8] 60.2% | [9] 34% | [10] 30.5% | [11] 13.4% | [12] 36.6% | [13] 64.1% | [14] 74.7% | [15] 57% | [16] 58.5% | [17] 82.9% | [18] 86% | [19] 68.8% | [20] 70.3%

NCCNc1nc2ccccc2c2c(=O)c3cccc(F)c3sc12
inactive: [1] 37% | [2] 17.2% | [3] 88.4% | [4] 44.7% | [5] 83.3% | [6] 61.6% | [7] 91.7% | [8] 59.2% | [9] 101% | [10] 83.3% | [11] 36.5% | [12] 16.4% | [13] 88% | [14] 56.8% | [15] 43.9% | [16] 62.9% | [17] 88.2% | [18] 95.9% | [19] 46.6% | [20] 106%

CCOC(=O)c1cn2ncnc(Oc3ccc(NC(=O)NCCN(C)C)c(Cl)c3)c2c1C
inactive: [1] 86.8% | [3] 58.9% | [4] 65.2% | [5] 55.6% | [6] 65.1% | [7] 94.6% | [8] 71.5% | [11] 23.2% | [13] 99.1% | [14] 82.8% | [15] 70% | [16] 68.6% | [17] 60.9% | [18] 21.7% | [19] 10.3% | [20] 37.6%
active: [2] 4.33% | [9] -4.6% | [10] -40.6% | [12] 7.1%

COc1ccc(-c2nc(NN)c3c(C)nn(-c4ccc(F)cc4)c3n2)cc1
inactive: [1] 37.9% | [2] 17.8% | [3] 61.5% | [4] 53.1% | [5] 51% | [6] 46.3% | [7] 27.8% | [8] 36.2% | [9] 45.3% | [10] 26.4% | [11] 31.2% | [13] 23.3% | [14] 35.1% | [15] 27.1% | [16] 42.3% | [17] 40.7% | [18] 36.2% | [19] 41.9% | [20] 61.4%
active: [12] 7.11%

Cc1nc(/N=C(\N)NC(=O)Nc2cccc(Cl)c2)sc1C
inactive: [1] 90% | [2] 17% | [3] 62% | [4] 87.9% | [5] 87.8% | [6] 89.5% | [7] 77.2% | [8] 78.3% | [9] 71.7% | [10] 50.5% | [11] 32% | [12] 30.2% | [13] 21.9% | [14] 83.2% | [15] 83.5% | [16] 81.5% | [17] 80.2% | [18] 60.5% | [19] 68.8% | [20] 69%
